Only some compounds are listed: those with a hit (about 18% of all), similar ones and a draw of the others.
TDP1 cell noCPT = qHTS for Inhibitors of human tyrosyl-DNA phosphodiesterase 1 (TDP1): qHTS in cells in absence of CPT; Potency, µM (series often up to 46.2 µM), without a hit: at the top dose activity change, negative = growth inhibition, most hits filed as inhibitors; DT40 Tdp1-/- hTDP1 cells, no CPT, ATP luminescence, 48 h; 420,000 compounds, 15% hits; AID 686978, 2013; note: potency is the fitted concentration of half-maximal effect; % is set by controls: 0 for no effect and ±100 for the full control effect; nearly all actives have a fitted effect of over 55% in size
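Stably hTDP1-transfected Tdp1-null chicken DT40 cells were treated with library compounds minus camptothecin and grown for at least 48 hr at 37 °C, after which cellular ATP was quantified by luminescence.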
TDP1 block = inhibitors of human tyrosyl-DNA phosphodiesterase TDP1; Q9NUW8; recombinant TDP1, AlphaScreen DNA substrate cleavage; Potency, µM (series often up to 130 µM), without a hit: at the top dose activity change, negative = inhibition, usual class: inhibitors; 350,000 compounds, 0.28% hits; note: potency is the fitted concentration of half-maximal effect; % is set by controls: 0 for no effect and ±100 for the full control effect; nearly all actives have a fitted effect of over 40% in size
Target sequence (Q9NUW8 whole entry, looked up): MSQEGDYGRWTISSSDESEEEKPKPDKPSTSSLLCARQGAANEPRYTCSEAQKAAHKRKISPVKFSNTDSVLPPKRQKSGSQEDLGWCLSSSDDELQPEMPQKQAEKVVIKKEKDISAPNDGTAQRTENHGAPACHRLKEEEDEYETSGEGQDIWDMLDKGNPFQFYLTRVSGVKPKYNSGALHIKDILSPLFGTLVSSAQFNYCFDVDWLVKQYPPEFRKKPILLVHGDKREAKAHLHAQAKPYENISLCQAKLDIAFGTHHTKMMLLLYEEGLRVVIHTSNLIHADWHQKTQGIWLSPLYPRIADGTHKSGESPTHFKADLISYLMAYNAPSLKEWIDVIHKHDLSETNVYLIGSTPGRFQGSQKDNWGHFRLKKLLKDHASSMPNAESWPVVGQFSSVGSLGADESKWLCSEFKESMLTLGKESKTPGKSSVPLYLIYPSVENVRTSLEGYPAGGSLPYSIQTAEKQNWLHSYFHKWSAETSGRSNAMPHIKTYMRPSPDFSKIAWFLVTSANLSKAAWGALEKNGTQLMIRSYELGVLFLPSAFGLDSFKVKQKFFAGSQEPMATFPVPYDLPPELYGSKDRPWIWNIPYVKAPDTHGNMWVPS
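Here, a 5' biotin and 3' phosphotyrosine-FITC DNA oligonucleotide reports Tdp1 activity: intact substrate bridges AlphaScreen beads, while cleavage leaves a 3' phosphate and drops signal. All incubations at room temperature.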
IL1B secr inh = inflammasome signaling inhibition, IL-1 beta readout | 360,000 compounds, 4.7% hits | activity change, % at 57.5 µM | THP-1 LPS/ATP IL-1B secretion, AlphaLISA, 16 h; stronger effect = lower value; in the data active = activity change below about -50%; inconclusive = mostly about -30% to -49%; note: % is set by controls: 0 for no effect and ±100 for the full control effect
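THP-1 cells pretreated 1 hr with compounds (up to 57.5 uM final), then stimulated with LPS (250 ng/mL final) plus ATP (1.25 mM final); secreted IL-1B measured by AlphaLISA after 16 hr, decreased signal indicating inhibition.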
TGFb SMAD3 inh = blocks TGF-b signaling; HepG2 CAGA-GFP TGF-b/SMAD3 reporter, GFP fluorescence, 18 h; TGF-beta stimulated, 500 pg/mL final; Potency, µM (highest dose often 46.1 µM), inactives show at the top dose activity, negative = inhibition, hits mostly inhibitors; 410,000 compounds, 1.2% hits; note: potency is the fitted concentration of half-maximal effect; % is set by controls: 0 for no effect and ±100 for the full control effect; nearly all actives have a fitted effect of over 65% in size
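Using HEPG2 CAGA-GFP reporter cells at 1000 cells/well, we pinned test compounds, stimulated with recombinant TGF-beta (500 pg/mL final) and measured total well GFP after 18 h.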
HepG2 viability = HepG2 cytotoxicity, counter-screen for TGF-b inhibitors; 410,000 compounds, 0.76% hits; HepG2 CAGA-GFP viability, ATP luminescence, 18 h; Potency, µM (series often up to 46.1 µM), for the others: at the highest dose activity change, negative = cytotoxicity, most hits filed as cytotoxic; note: potency is the fitted concentration of half-maximal effect
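HepG2 CAGA-GFP cells (1000/well, DMEM with 1% FBS) received compound, then TGF-beta at 500 pg/mL final, and were incubated 18 hours at 37 degrees C. Viability was read by CellTiter-Glo luminescence. Media-only wells were set as complete cell-killing and DMSO as no toxicity.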
TDP1 cell CPT = growth inhibition of DT40 Tdp1-/-;hTDP1 cells with camptothecin (screen for TDP1 inhibitors); chicken DT40 Tdp1-/-;hTDP1 cells + 20 nM CPT, ATP luminescence, 48 h; Potency, µM (titrated, usually from 46.2 µM), for the others: at the highest dose activity change, negative = growth inhibition, usual class: inhibitors; 420,000 compounds, 12% hits; AID 686979; note: potency is the fitted concentration of half-maximal effect; % is set by controls: 0 for no effect and ±100 for the full control effect; nearly all actives have a fitted effect of over 55% in size
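Chicken DT40 Tdp1-/- cells complemented with human TDP1, 400 cells/well, exposed to compounds plus 20 nM camptothecin for at least 48 h at 37 C; viability read as ATP content by CellTiter-Glo luminescence.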
An asterisk follows results filed as active; i = inactive; u = inconclusive; x = not tested or not shown; [ ] = remark or other dose. Unless noted, calls come from the whole dose curve; as a rule, active = well fitted curve in the direction sought with a large enough effect; inconclusive = small, poorly fitted or top-dose-only effect, or another doubt; inactive = no such curve, though single readings can be large; an effect the other way counts as inactive or inconclusive.

SMILES	TDP1 cell noCPT	TDP1 block	IL1B secr inh	TGFb SMAD3 inh	HepG2 viability	TDP1 cell CPT
CCC(C)N(CCNC(=O)c1ccc2c(c1)NC(=O)c1ccccc1S2)C1CCCCC1 (stereo not drawn)	2.91µM*	5.4%	-86.4*	u	11.2µM*	14.6µM*
CCCNS(=O)(=O)c1cccc(C(=O)NC2CCCc3ccccc32)c1 (stereo not drawn)	-27.9%	2.5%	0.0	-31.4%	-1.5%	-14.3%
COc1ccccc1N(C)c1cc2c(c3c1ccn3C)C1CCC2O1 (stereo not drawn)	u	x	0.0	15.8µM*	-48.3%	23.1µM*
O=C(NNC(=O)c1ccccc1Br)c1ccc2nc[nH]c2c1	1.9%	11.2µM*	-29.5	-23.1%	4.5%	2.9%
CCOc1ccc(-c2nc(CSCC(=O)NCc3ccc(Cl)cc3)c(C)o2)cc1	u	2.8%	x	-34.0%	-19.2%	u
CC(C)CC(=O)N1CCN(Cc2ccccc2Cl)CC1	15.4%	x	-9.2	0.3%	0.1%	6.3%
CCN(CC)c1ccc(CNc2nc3ccccc3n2CCN2CCCCC2)cc1	u	10.3%	-104.7*	u	-15.4%	4.61µM*
CCCOc1ccc(C(=O)N(Cc2cccs2)c2ccc(C)cc2)cc1	-24.8%	-5.7%	x	-2.3%	-29.3%	-22.4%
CNc1nc(NCCCN2CCCC2=O)c2sccc2n1	-2.3%	x	-11.4	u	-12.9%	1.6%
CC1Sc2ccc(C(=O)NCc3cccc(C(F)(F)F)c3)cc2NC1=O (stereo not drawn)	-29.7%	-0.2%[56.1 µM]	25.8	u	-37.6%	u
Cc1ccccc1-n1c(SCc2ccccn2)nc2n[nH]c(C)c2c1=N	16.4µM*	9.1%	u	u	-20.9%	20.6µM*
O=C(N/N=C/c1ccccc1O)c1ccc2c(c1)OCO2	4.11µM*	x	92.9	-25.6%	-13.2%	5.17µM*
Cc1ccc(C(=O)Nc2cccc(C(=O)N3CCOCC3)c2)cc1Cl	u	2.9%	12.0	u	-7.1%	4.7%
CCc1nc2ccc(C(=O)Nc3ccc(OC)c(OC)c3)cn2c1N(CC)Cc1cccc(Br)c1	23.1µM*	x	-57.1*	u	-42.7%	23.1µM*
COCCn1c(C2CCCCC2)nc2sc3ccccc3c(=O)c2c1=O	23.1µM*	2.9%	-12.9	0.7%	4.6%	u
CCOc1ccccc1N1CCN(c2nc(N)c(C#N)c(CC#N)c2C#N)CC1	20.6µM*	11.4%	1.7	1.9%	-27.4%	u
COc1ccc2oc(C(=O)Nc3nc4ccccc4[nH]3)c(C)c2c1	10.3µM*	x	-21.2	u	-39.5%	20.6µM*
Cc1ncc2c(c1CNC(=O)c1ccc3c(c1)OCO3)CCN(C(=O)c1coc3c1C(=O)CCC3)C2	-16.1%	x	x	x	x	11.7%[9.04 µM]
O=C(CSc1nc(-c2ccccc2)nc2c1Cc1ccccc1O2)N1CCCCC1	11.6µM*	1.3%	x	11.1%	8.1%	10.3µM*
COc1cccc(C2CC(c3cccs3)=NN2C(=O)CSc2nc3ccccc3o2)c1OC (stereo not drawn)	23.1µM*	0.0%	-5.0	-26.2%	-20.0%	25.9µM*
Cc1ccc(NC(=O)c2oc3ccc(S(=O)(=O)N(C)C4CCCCC4)cc3c2C)c(C)c1	14.6µM*	-5.2%	x	u	-0.7%	u
O=c1cc(-c2ccccc2)[nH]c2ccccc12	0.92µM*	1.0%	92.2	-15.0%	-0.3%	0.517µM*
COc1ccc(/C=N\NC(=O)c2ccc(-c3ccccc3)cc2)cc1COC(C)=O	u	1.3%	i	6.5%	-4.6%	u
COc1ccc(CNC(=O)C(C)OC(=O)c2cccc(N(C)C)c2)cc1 (stereo not drawn)	-18.8%	2.6%	-4.6	-1.2%	-1.2%	-17.7%
